# Screening results deposited in PubChem BioAssay by several laboratories.
# PostGolgi ctrl: inhibits growth of the yeast control strain; efflux-deficient yeast background strain, growth absorbance A615, 16 h; inhibition, % at 10 µM; actives 5% (n = 98,000)
# PLAP activator: human PLAP activation; P05187; AID 696; actives 1.2% (n = 96,000); purified PLAP enzyme, luminescent substrate read-out; active compounds read high; activation fold at 20 µM; in the data active = activation fold above about 2
# Target sequence (P05187 whole entry, looked up): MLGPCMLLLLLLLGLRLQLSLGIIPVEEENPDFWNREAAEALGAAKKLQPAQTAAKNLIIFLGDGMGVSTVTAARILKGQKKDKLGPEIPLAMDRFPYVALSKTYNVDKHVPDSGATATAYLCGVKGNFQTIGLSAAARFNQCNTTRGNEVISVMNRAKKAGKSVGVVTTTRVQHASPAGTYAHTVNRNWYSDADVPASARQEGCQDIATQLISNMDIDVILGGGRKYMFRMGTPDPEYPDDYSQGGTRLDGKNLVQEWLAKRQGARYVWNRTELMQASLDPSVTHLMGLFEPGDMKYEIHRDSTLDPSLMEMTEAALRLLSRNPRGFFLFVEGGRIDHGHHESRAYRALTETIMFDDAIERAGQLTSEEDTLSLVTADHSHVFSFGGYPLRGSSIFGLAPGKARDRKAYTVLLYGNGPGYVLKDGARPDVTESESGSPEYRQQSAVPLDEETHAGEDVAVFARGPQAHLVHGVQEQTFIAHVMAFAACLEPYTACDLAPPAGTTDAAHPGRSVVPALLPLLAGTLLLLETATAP
# D1 allo mod: allosterically modulates the human D1 dopamine receptor; P21728; HEK293 D1, CRE-luciferase, dopamine EC30 potentiation; actives deviate in either direction; B-score at 10 µM; actives 5.9% (n = 58,000); AID 641;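 active = luminescence count or its row- and column-corrected plate score outside the 99.7% band of the plate's sample wells, on either side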
# hDAT+cocaine: changed human dopamine transporter uptake under cocaine IC80. B-score at 10 µM. LLC-PK1 hDAT cells, [14C]-dopamine uptake with cocaine IC80; actives deviate in either direction. Q01959. AID 449768. actives 1.3% (n = 110,000);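 active = Z score or B-score, a plate-position-corrected score, falls beyond the plate's 99.7% confidence bounds, in either direction; inactive = both scores lie inside the 99.7% bounds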;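 note: scored against the spread of the other compound wells on the same plate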
# Cav32 inh: blocks human Cav3.2 T-type calcium channel | B-score at 10 µM | O95180 | actives 4% (n = 100,000) | Cav3.2-expressing cells, Fluo-4 calcium fluorescence FDSS; active compounds read low;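 active = single-dose well whose peak fluorescence ratio is a statistical outlier from its plate by either plate-standardised score or position-corrected B-score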
# PostGolgi yeast: growth inhibition of a yeast mutant, post-Golgi transport screen; actives 0.9% (n = 98,000); inhibition, % at 10 µM; post-Golgi transport phenotypic cell assay; AID 739;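 note: yeast cells grown in 1536-well plates; yeast grown about 18 h at 30C before absorbance read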
# * = called active by the depositor; . = not tested or not shown. The list is not random: actives were taken first. Their share in the collection is about 12%. Cut-off read from the data, not from the text of the source, unless noted: active = inhibition above about 30%; inactive = the rest.
SMILES,PostGolgi ctrl,PLAP activator,D1 allo mod,hDAT+cocaine,Cav32 inh,PostGolgi yeast
CC(=O)N=c1sc2ccccc2n1C,-1,0.9,.,-0.2,0.082,1
Cc1nnc(SC(C)C(=O)Nc2ccc(Cl)cn2)n1Cc1ccccc1 (stereo not drawn),27,1,0.98,0.41,-1.6,-8
O=C(O[C@H]1[C@H](Oc2ccccc2COC(=O)C2(O)C=CCCC2=O)O[C@H](CO)[C@@H](O)[C@@H]1O)c1ccccc1 (stereo partly drawn),.,.,.,-0.028,-4.5*,.
CC(C)N1C(=O)CCC1C(=O)NCc1ccccc1Cl (stereo not drawn),.,.,0.45,.,.,.
COc1ccc(CCNC(=O)c2nnc(Cc3ccc(Cl)cc3)o2)cc1OC,-1,1.1,.,-0.005,-3.6*,10
CCOC(=O)c1cccc(Nc2nc(C)cc(C)n2)c1,10,1,0.69,-0.66,-0.69,12
COC(=O)CCN(C1CCCCC1)S(=O)(=O)c1ccc(S(=O)(=O)NC2CCCCC2)cc1,15,1.5,.,0.67,-5.9*,-5
Cc1cccc(N2CCN(c3cccc(C)c3)C2c2cccnc2)c1,19,1.3,0.22,-2.1,-4.8*,-2
COC1=CC(=O)C(O)=C(CCCCCCC/C=C/CCCCCCCC2=C(O)C(=O)C=C(OC)C2=O)C1=O,.,.,.,-1.6,-5.2*,.
O=C(Nc1nc(-c2cccs2)cs1)c1cccc(S(=O)(=O)N2CCCCC2)c1,11,0.9,-1.4,-1.2,-9.2*,5
Cc1cc(C)cc(NC(=O)CSc2nnc(-c3ccccc3Br)o2)c1,15,0.9,-0.21,-0.17,-1.1,-7
COc1ccc(N(CC(=O)NCCSc2ccccn2)S(C)(=O)=O)cc1Cl,5,1.5,-0.065,-0.028,1.8,6
COc1cccc(C(=O)Nc2nc(-c3ccc(S(=O)(=O)N4CCOCC4)cc3)cs2)c1,3,1,-3.3*,0.68,.,16
Cc1ccc(C2c3sc(=O)[nH]c3SC3C(=O)NC(=O)C32)cc1 (stereo not drawn),7,.,-1.7,-1.3,0.57,3
CC(C)(C)c1ccc(-c2nnc(SCCN3C(=O)c4ccccc4C3=O)o2)cc1,33*,1.2,.,2,-1.3,-3
CCOC(=O)C1CCCN(C(=O)c2ccc(C)cc2O)C1 (stereo not drawn),11,1.3,.,-0.55,-0.25,-7
Cc1c(NC(=O)CCCCCN2C(=O)C3C4C=CC(C4)C3C2=O)c(=O)n(-c2ccccc2)n1C (stereo not drawn),19,1.3,0.49,0.15,0.17,1
Cc1ocnc1C(=O)Nc1ccc(Cl)cc1,10,0.9,-1.9*,1.9,-0.16,6
CCCCC(=O)NC(c1cccc([N+](=O)[O-])c1)c1c(OC(C)=O)ccc2ccccc12 (stereo not drawn),.,.,.,0.076,-7.7*,.
CCC(CC)C(=O)c1c[nH]c(C(=O)NCCCN2CCOCC2)c1,-3,1.1,.,.,.,8
CC(C)(c1ccccc1)c1ccc(OCCn2cnc3ccccc3c2=O)cc1,25,1.9,.,0.05,-6.5*,5
CCN(CCNC(=O)C1CCN(Cc2nc(-c3cccc(Cl)c3)oc2C)CC1)c1ccccc1,25,2*,-1.6,0.47,-6.9*,-1
Cc1cc(C)cc(N2CCCn3c2nc2c3c(=O)n(CC(=O)OCc3ccccc3)c(=O)n2C)c1,5,0.8,-1.1*,0.17,0.02,15
CCOc1cc(S(=O)(=O)Nc2ccc(CC)cc2)ccc1Cl,41*,1,.,0.83,-2.9,-8
Fc1ccc(Sc2cc(Cl)c(-c3ccccc3)nn2)cc1,39*,0.8,.,0.6,-1.6,-3
SMILES,PostGolgi ctrl,PLAP activator,D1 allo mod,hDAT+cocaine,Cav32 inh,PostGolgi yeast
Cc1cc(NC(=O)CCC(=O)N(CC(=O)NC2CCCC2)c2ccc3c(c2)OCCO3)no1,-3,0.9,.,-0.73,-0.016,-1
CCOc1cc2oc(=O)c3c(c2cc1Cl)CCC3,1,0.8,1,-0.14,-0.045,7
COCCn1c(Cc2ccccc2)nnc1SCC(=O)Nc1cc(C)on1,43*,0.9,.,-0.36,-1.3,4
CCOC(=O)C1=C(C)NC(=O)NC1c1ccccc1Cl (stereo not drawn),9,0.8,-0.75,-0.71,-0.065,-10
COC(=O)c1ccc(OC(=O)c2ccco2)cc1,5,0.9,0.014,-7.5*,-0.37,-7
CCOc1nc(Nc2ccc(OC)c(Cl)c2)nc(OCC)n1,36*,1,.,-0.049,-1.3,14
O=S(=O)(NC12CC3CC(CC(C3)C1)C2)c1ccc(F)cc1,31*,0.8,.,-1.3,-0.51,-5
CCOC(=O)c1c(N2CCCCC2)c2ccccc2[nH]c1=O,11,1.3,.,0.017,0.13,4
O=C(NC1CCS(=O)(=O)C1)C12CC3CC(CC(C3)C1)C2 (stereo not drawn),2,0.8,.,0.055,0.038,13
COc1ccccc1NC(=S)NNC(=O)c1cc(C)n(C)n1,6,2.8*,.,-1.1,0.28,1
COc1ccc(F)cc1S(=O)(=O)NC1CCCC1,4,1.1,.,-0.82,-0.28,-3
O=C(Nc1cccc(C(=O)N2CCOCC2)c1)c1cccnc1,9,1,-1.2,-1.1,1.7,0
COc1cccc(C2(O)CCN(C(=O)C3CCC3)CC2)c1,-1,1,-0.28,0.032,0.15,-6
c1ccc(-c2oc3ncnc(NCCCN4CCOCC4)c3c2-c2ccccc2)cc1,67*,1.7,2,0.61,0.044,15
Clc1cc(Br)ccc1OCCOCCOc1cccc2cccnc12,60*,1,.,0.13,-1.6,2
CCCC(=O)NC(Nc1cccc(C(F)(F)F)c1)C(Cl)(Cl)Cl (stereo not drawn),10,1,.,0.67,-5*,-1
Cc1ccc(C)n1CCN1CCN(C(=O)c2ccco2)CC1,8,1.2,.,-0.39,0.14,-4
Cc1ccccc1Nc1nc(N)nc(CSc2nnnn2-c2ccccc2)n1,22,1.6,1.8,2.7,-0.0064,-1
CC1(C)Cc2c(C#N)c(NCc3ccco3)nc(-c3ccco3)c2CO1,13,1.2,.,-0.63,-0.75,-1
CC(C)CC(c1nnnn1CCc1ccccc1)N1CCC(C(N)=O)CC1 (stereo not drawn),.,.,.,0.23,1.6,.
Cc1ccc2[nH]c(=O)c(C(c3nnnn3CCc3ccccc3)N3CCOCC3)cc2c1 (stereo not drawn),9,1.4,0.91,0.69,-1,4
COc1cc(Cc2nc3ccc(S(=O)(=O)N4CCOCC4)cc3[nH]2)cc(OC)c1OC,-2,1.6,.,1,-0.69,8
Cc1ccc2c(n1)CC(C)(C)CC2=O,0,1.1,.,-0.39,-0.19,6
O=C(Nc1ccc2nccnc2c1)c1cnccn1,15,0.9,.,-1,0.034,-2
